The results in this text go back to PMC5540273 (PLoS ONE, 2017).

Test systems include EPHA7; EPHA8; EPHB1; EPHB2; EPHB3; EPHB4; EPHB6; ERBB2; ERBB3; ERBB4; ERN1; FER; FES.
Conditions in all cases: concentration: 1 μM, replicates: in singlicate; n = 1
A further assay has as its system T1, ERK1.
T1 construct: gene MAPK3

The subject of another assay is T2, ERK2.
T2 construct: gene MAPK1

The next assay concerns T3, ERK3.
T3 construct: gene MAPK6

The test system of another assay is T4, ERK4.
T4 construct: gene MAPK4

The subject of the next assay is T5, ERK5.
T5 construct: gene MAPK7

In another assay the test system is T6, ERK8.
T6 construct: gene MAPK15

In the next assay the test system is T7, FAK.
T7 construct: gene PTK2
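Also: KINOMEscan kinase panel screen.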

For `Nc1ncnc2scc(-c3ccc(NC(=O)Cc4cc(F)ccc4F)cc3)c12.O=C(O)C(F)(F)F` [SB-731254-M], the “%Inh” value worked out at 4% with EPHA7; 0% with EPHA8; 0% in the assay with EPHB1; 15% in the assay with EPHB2; 0% in the assay with EPHB3; 5% with EPHB4. The “%Inh” value in the assay on EPHB6 turned out to be 98.8%; with ERBB2, 39%; in the assay with ERBB3, 0%; with ERBB4, 53%; with ERK1, 0%; with ERK2, 0%. Also, the “%Inh” value in the assay with ERK3 is 0%; in the assay with ERK4, 11%; with ERK5, 28%; in the assay with ERK8, 0%; in the assay on ERN1, 34%; with FAK, 4%. Further, the “%Inh” value in the assay on FER worked out at 4%; in the assay on FES it was 0%.
For the compound `CC(C)c1nc(-c2ccc(F)c(NS(=O)(=O)c3c(F)cccc3F)c2)c(-c2ccnc(Nc3ccc(N4CCOCC4)nc3)n2)s1` [GSK1804250], the “%Inh” value in the assay with EPHA7 is reported as 12%; with EPHA8, 70%; in the assay on EPHB1, 21%; with EPHB2 it was 0%; with EPHB3, 24%; in the assay on EPHB4, 12%. Besides, the “%Inh” value amounted to 97.3% with EPHB6; 95.8% in the assay with ERBB2; 98.8% in the assay on ERBB3; 78% in the assay on ERBB4; 8% in the assay with ERK1; 0% with ERK2. Also, the “%Inh” value in the assay on ERK3 was determined as 1%; in the assay on ERK4, 0%; in the assay on ERK5, 10%; in the assay with ERK8 it was 38%; in the assay with ERN1, 49%; in the assay with FAK, 0%. For the same compound, the “%Inh” value in the assay with FER worked out at 41%; with FES, 15%.
Consider `CCNC(=O)/C=C/c1n[nH]c2cc(Sc3ccccc3C(=O)NC)ccc12`, for which the “%Inh” value in the assay on EPHA7 stood at 0%; in the assay with EPHA8 it was 0%; in the assay with EPHB1, 0%; in the assay with EPHB2 it was 1%; in the assay with EPHB3, 10%; in the assay with EPHB4, 14%. For the same compound, the “%Inh” value is recorded as 20% in the assay on EPHB6; 16% in the assay on ERBB2; 3% in the assay on ERBB3; 1% in the assay with ERBB4; 8% in the assay on ERK1; 43% in the assay on ERK2. Besides, the “%Inh” value is given as 13% in the assay with ERK3; 15% with ERK4; 3% in the assay on ERK5; 28% with ERK8; 15% in the assay with ERN1; 0% with FAK. Besides, the “%Inh” value was found to be 4% in the assay on FER and 24% in the assay on FES.
With `O=C(Nc1n[nH]c2cc(-c3cccs3)ccc12)C1CC1` [SB-731284], the “%Inh” value with EPHA7, in the assay with EPHA8, in the assay on EPHB1, in the assay with EPHB2, in the assay on EPHB3 and in the assay with EPHB4 was 0% each time. In addition, the “%Inh” value was 55% in the assay with EPHB6; 12% in the assay with ERBB2; 0% with ERBB3; 0% in the assay with ERBB4; 0% with ERK1; 0% in the assay on ERK2. The “%Inh” value is listed as 0% with ERK3; 0% in the assay with ERK4; 0% in the assay with ERK5; 85% in the assay with ERK8; 29% in the assay on ERN1; 0% in the assay with FAK. In addition, the “%Inh” value with FER and in the assay with FES was 0% throughout.
As to `CN1CCN(Cc2ccc(NC(=O)Nc3ccc(N(C)c4ccnc(Nc5ccc(CS(C)(=O)=O)cc5)n4)cc3)cc2)CC1.Cl` [GW827654], the “%Inh” value was 10% in the assay with EPHA7; 77% in the assay with EPHA8; 11% in the assay on EPHB1; 28% in the assay on EPHB2; 0% in the assay on EPHB3; 0% with EPHB4. In addition, the “%Inh” value is 94.5% in the assay with EPHB6; 48% in the assay on ERBB2; 45% in the assay on ERBB3; 33% with ERBB4; 0% in the assay with ERK1; 0% with ERK2. The “%Inh” value in the assay with ERK3 is on record as 0%; in the assay on ERK4, 0%; in the assay on ERK5, 0%; with ERK8, 78%; in the assay with ERN1, 58%; in the assay on FAK, 46%. Also, the “%Inh” value with FER was 45%; in the assay on FES, 21%.
For the compound `CN(C)c1ncnc2nc[nH]c12` [SKF-31736], the “%Inh” value in the assay on EPHA7, in the assay with EPHA8, with EPHB1, with EPHB2, in the assay on EPHB3 and in the assay with EPHB4 was 0% in each case. Also, the “%Inh” value was 0% in the assay on EPHB6; 24% in the assay with ERBB2; 13% with ERBB3; 0% in the assay with ERBB4; 0% in the assay with ERK1; 0% in the assay on ERK2. For the same compound, the “%Inh” value with ERK3 is listed as 0%; in the assay with ERK4 it was 0%; in the assay with ERK5, 0%; with ERK8, 14%; with ERN1, 48%; in the assay with FAK, 0%. Moreover, the “%Inh” value in the assay on FER and with FES was 0% throughout.
For `COc1cccc2c(-c3ccncc3)c(-c3ccc(F)cc3)nn12` [GW468513], the “%Inh” value is 0% in the assay with EPHA7; 3% in the assay on EPHA8; 6% in the assay with EPHB1; 0% with EPHB2; 38% in the assay on EPHB3; 13% in the assay on EPHB4. The “%Inh” value in the assay on EPHB6 was determined as 37%; with ERBB2 it was 50%; in the assay on ERBB3, 21%; in the assay with ERBB4, 68%; in the assay on ERK1, 5%; in the assay with ERK2, 0%. In addition, the “%Inh” value in the assay with ERK3 came to 0%; with ERK4, 0%; in the assay with ERK5, 0%; in the assay with ERK8, 16%; in the assay on ERN1, 0%; in the assay with FAK, 0%. The entries for the “%Inh” value in the assay on FER and with FES were 13% and 1%, respectively.
For `Cc1ccccc1CC(=O)N1CCc2cc(-c3cn(C)c4ncnc(N)c34)ccc21` [GSK2603346], the “%Inh” value came out at 0% with EPHA7; 5% in the assay with EPHA8; 8% in the assay with EPHB1; 0% with EPHB2; 0% with EPHB3; 0% with EPHB4. The “%Inh” value with EPHB6 was 53%; in the assay on ERBB2 it was 8%; in the assay with ERBB3, 0%; in the assay on ERBB4, 32%; in the assay with ERK1, 0%; in the assay with ERK2, 0%. The “%Inh” value in the assay with ERK3 was found to be 0%; in the assay on ERK4, 0%; in the assay with ERK5 it was 0%; in the assay on ERK8 it was 30%; in the assay with ERN1, 1%; in the assay on FAK it was 0%. The “%Inh” value in the assay with FER came to 17%; with FES it was 0%.
Consider `Cc1ccc(Nc2ccnc(Nc3ccc(C)c(F)c3)n2)cc1O.Cl` [GW582868], for which the “%Inh” value in the assay on EPHA7 was found to be 0%; with EPHA8, 26%; in the assay with EPHB1, 1%; in the assay with EPHB2, 0%; in the assay with EPHB3 it was 0%; in the assay with EPHB4, 8%. Moreover, the “%Inh” value is listed as 0% in the assay on EPHB6; 19% with ERBB2; 13% in the assay with ERBB3; 9% with ERBB4; 0% in the assay with ERK1; 0% in the assay on ERK2. For the same compound, the “%Inh” value is 0% with ERK3; 0% in the assay on ERK4; 26% in the assay with ERK5; 43% in the assay with ERK8; 0% with ERN1; 0% with FAK. Also, the “%Inh” value stood at 1% in the assay on FER and 0% in the assay with FES.
